Experimental findings from the supplement of paper PMC10849652 are described below.

Targets with a hit are over-represented here; the source holds about 7,900 in all. About 0.6% of all pairs of compound and target were hits. Unmarked numbers belong to inactive results.

UniProt P30711, sequence (P30711 whole entry, looked up): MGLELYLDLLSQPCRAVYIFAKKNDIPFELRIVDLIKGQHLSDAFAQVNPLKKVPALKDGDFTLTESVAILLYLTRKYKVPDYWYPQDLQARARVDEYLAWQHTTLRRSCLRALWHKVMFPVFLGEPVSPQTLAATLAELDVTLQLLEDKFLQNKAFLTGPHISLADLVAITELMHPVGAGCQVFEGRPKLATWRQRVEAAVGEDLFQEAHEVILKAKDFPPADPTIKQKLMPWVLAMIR
UniProt O14893, sequence (O14893 whole entry, looked up): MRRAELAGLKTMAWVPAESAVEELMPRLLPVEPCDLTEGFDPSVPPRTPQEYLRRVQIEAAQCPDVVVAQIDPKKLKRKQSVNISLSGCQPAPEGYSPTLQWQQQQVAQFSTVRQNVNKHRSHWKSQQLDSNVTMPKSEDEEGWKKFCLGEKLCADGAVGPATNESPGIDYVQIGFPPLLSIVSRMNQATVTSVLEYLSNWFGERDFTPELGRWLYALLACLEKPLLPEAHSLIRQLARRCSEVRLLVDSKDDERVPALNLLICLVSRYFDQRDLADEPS
UniProt Q8WUI4, sequence (Q8WUI4 whole entry, looked up): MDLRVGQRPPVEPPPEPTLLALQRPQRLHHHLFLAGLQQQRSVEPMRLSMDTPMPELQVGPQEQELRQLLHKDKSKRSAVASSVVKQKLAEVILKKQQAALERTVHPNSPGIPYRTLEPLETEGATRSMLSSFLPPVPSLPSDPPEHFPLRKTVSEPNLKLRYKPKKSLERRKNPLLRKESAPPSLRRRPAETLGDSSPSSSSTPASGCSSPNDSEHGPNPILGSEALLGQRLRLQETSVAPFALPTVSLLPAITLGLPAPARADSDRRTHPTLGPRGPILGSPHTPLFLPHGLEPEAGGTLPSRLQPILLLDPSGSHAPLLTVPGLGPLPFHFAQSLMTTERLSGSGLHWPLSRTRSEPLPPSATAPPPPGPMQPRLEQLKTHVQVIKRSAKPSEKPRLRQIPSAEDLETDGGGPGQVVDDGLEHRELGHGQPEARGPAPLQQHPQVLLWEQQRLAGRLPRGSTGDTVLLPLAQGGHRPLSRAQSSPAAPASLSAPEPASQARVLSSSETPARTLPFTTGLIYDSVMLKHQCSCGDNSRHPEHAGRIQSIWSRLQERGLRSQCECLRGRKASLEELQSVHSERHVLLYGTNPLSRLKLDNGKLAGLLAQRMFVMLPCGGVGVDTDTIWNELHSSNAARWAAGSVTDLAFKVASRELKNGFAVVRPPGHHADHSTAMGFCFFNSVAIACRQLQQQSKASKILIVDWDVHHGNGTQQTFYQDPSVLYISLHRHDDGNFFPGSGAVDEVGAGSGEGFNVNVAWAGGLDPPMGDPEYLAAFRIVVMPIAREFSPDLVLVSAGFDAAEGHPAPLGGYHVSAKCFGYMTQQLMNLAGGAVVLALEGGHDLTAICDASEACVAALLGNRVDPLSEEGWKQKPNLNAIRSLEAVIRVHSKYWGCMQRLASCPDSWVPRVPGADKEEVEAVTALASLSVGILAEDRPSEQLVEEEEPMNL
UniProt Q04446, sequence (Q04446 whole entry, looked up): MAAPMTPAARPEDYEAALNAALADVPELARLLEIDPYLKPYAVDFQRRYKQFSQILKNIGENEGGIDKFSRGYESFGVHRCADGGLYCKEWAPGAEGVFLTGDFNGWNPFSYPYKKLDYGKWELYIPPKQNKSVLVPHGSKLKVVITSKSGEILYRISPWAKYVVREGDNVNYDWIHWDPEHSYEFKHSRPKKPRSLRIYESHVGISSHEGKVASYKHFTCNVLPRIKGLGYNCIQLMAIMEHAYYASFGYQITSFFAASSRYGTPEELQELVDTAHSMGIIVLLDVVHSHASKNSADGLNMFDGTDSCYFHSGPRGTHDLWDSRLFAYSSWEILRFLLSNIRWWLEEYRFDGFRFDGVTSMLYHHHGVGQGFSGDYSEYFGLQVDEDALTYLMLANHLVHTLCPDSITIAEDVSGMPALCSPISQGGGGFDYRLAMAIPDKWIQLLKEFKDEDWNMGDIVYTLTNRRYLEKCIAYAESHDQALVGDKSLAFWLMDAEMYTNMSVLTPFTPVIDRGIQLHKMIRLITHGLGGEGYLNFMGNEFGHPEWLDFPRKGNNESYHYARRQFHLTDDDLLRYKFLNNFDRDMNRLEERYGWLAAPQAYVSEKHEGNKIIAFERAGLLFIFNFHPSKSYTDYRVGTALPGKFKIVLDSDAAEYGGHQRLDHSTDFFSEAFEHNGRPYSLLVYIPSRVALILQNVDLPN
UniProt Q9UK97, sequence (Q9UK97 whole entry, looked up): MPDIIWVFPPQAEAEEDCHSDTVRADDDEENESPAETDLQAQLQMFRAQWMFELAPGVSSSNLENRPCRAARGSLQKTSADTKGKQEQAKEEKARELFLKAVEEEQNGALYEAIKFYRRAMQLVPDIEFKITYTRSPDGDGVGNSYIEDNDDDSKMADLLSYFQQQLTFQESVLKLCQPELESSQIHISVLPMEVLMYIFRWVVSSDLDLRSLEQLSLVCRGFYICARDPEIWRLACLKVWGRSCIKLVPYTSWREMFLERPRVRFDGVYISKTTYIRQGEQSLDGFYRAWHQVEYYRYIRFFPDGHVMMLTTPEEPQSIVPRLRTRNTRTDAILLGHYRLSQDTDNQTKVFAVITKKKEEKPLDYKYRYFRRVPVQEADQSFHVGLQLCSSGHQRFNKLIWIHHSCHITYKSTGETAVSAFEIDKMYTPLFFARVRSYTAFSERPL
UniProt P60520, sequence (P60520 whole entry, looked up): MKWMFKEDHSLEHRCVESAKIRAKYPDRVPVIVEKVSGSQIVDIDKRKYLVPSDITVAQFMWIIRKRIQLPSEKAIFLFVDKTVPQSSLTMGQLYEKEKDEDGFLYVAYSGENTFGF
UniProt I6L899, sequence (I6L899 whole entry, looked up): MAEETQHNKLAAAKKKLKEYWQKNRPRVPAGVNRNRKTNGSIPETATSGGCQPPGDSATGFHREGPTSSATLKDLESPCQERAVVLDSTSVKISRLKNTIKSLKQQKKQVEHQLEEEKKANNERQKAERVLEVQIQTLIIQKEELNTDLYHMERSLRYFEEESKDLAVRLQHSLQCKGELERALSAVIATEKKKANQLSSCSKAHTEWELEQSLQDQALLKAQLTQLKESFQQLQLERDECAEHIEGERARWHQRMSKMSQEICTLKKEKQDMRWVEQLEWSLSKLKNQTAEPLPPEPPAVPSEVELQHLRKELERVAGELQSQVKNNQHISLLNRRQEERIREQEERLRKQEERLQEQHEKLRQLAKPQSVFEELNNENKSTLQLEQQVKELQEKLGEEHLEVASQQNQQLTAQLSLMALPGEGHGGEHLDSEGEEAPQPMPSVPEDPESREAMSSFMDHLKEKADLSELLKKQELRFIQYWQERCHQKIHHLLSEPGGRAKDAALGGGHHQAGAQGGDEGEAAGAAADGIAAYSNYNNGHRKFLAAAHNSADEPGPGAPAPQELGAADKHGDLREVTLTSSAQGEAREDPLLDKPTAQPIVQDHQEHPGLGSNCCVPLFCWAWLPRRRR
UniProt P52655, sequence (P52655 whole entry, looked up): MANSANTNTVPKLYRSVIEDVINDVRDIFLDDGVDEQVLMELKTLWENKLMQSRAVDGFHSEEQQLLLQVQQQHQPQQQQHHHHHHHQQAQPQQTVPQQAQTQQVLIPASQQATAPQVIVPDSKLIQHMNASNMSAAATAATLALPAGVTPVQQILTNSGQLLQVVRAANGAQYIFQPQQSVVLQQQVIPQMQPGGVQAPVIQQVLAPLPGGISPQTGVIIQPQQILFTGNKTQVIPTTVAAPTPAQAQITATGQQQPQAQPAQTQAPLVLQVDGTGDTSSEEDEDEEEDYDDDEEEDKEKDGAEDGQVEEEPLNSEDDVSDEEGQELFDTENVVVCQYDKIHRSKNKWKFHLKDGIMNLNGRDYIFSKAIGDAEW
UniProt Q969S8, sequence (Q969S8 whole entry, looked up): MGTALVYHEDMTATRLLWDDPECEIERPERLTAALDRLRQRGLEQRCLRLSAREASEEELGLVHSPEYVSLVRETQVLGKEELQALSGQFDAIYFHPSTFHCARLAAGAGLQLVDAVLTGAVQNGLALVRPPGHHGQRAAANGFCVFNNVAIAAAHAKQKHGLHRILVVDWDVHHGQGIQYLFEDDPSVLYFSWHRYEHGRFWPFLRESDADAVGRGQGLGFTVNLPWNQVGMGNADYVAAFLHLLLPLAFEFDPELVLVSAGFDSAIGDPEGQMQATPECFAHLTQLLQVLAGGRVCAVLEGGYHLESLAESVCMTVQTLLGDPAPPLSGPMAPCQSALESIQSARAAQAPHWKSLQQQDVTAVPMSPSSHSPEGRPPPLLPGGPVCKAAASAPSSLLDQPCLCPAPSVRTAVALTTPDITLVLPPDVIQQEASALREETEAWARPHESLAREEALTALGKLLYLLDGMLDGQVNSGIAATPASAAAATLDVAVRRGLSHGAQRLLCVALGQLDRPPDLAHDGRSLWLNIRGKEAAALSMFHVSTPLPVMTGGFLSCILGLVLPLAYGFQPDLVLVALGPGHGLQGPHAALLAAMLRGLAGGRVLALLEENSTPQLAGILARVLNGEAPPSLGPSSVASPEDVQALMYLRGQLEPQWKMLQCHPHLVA
UniProt Q96SL8, sequence (Q96SL8 whole entry, looked up): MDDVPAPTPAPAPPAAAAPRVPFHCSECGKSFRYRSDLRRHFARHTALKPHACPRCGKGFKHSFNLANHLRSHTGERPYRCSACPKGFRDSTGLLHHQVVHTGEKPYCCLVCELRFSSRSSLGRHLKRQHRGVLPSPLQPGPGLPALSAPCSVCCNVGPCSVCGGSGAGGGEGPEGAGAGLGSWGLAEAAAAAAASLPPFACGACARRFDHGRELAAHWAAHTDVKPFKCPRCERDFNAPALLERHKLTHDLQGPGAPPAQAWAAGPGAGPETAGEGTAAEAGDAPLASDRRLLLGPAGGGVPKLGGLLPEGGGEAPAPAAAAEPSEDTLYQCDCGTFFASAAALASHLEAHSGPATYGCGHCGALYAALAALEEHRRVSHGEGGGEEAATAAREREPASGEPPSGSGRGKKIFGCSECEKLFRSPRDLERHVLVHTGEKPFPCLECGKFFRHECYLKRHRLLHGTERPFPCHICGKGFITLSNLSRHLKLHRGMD

Compound in this assay: CN1CCN(CCOc2cc(OC3CCOCC3)c3c(Nc4c(Cl)ccc5c4OCO5)ncnc3c2)CC1 [saracatinib]
Put plainly: log2 fold change, soluble protein after heating vs DMSO (PISA); higher = thermal stabilisation; K562 cells, 10 uM, 30 min; active = over 0.2 and 3.5 SD of the protein, either way, in both replicates (recomputed). In a few lines: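 K562 cells at 2×10^6 cells/mL were treated for 30 min with 10 μM compound, and aliquots were heated for 3 min over 48°C-58°C before pooling. Extraction used PBS with 0.5% NP-40 at 4°C, and soluble protein was the supernatant after 21,000xg for 90 min, measured by TMTpro 16plex LC-MS/MS with channel sums equalised. Thermal stability values, relative to control samples and from duplicates, are log2 fold changes.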
Consider GNPAT (UniProt O15228), for which the log2 fold change is 0.01.
With GOPC (UniProt Q9HD26), the log2 fold change was -0.147.
As for FCF1 (UniProt Q9Y324), the log2 fold change is -0.111.
Under HNRNPUL1 (UniProt M0R247) stands -0.327.
The same measure for FHOD1 (UniProt Q9Y613): -0.143; for GNL3 (UniProt Q9BVP2): -0.124; for IGF2 isoform 3 (UniProt P01344): 0.148.
With GPD1 (UniProt P21695), the log2 fold change was -0.005.
The same measure for HDAC7 isoform 5 (UniProt Q8WUI4): -0.04; for FIZ1 (UniProt Q96SL8): 0.149; for GABARAPL2 (UniProt P60520): 0.021.
The same measure for FAT2 (UniProt Q9NYQ8): -0.243; for FBXO9 (UniProt Q9UK97): -0.024.
Under FYB1 isoform 3 (UniProt O15117) stands 0.007; under ICMT (UniProt O60725), -0.105.
In the case of FAT1 (UniProt Q14517), the log2 fold change is -0.085.
The same measure for GTF2A1 (UniProt P52655): 0.048; for HS1BP3 (UniProt Q53T59): 0.107; for GSTT1 (UniProt P30711): -0.011.
As to GBE1 (UniProt Q04446), the log2 fold change was -0.252.
As for HDAC10 (UniProt Q969S8), the log2 fold change was -0.04.
As for HNRNPK isoform 3 (UniProt P61978), the log2 fold change was 0.04.
As to GEMIN2 (UniProt O14893), the log2 fold change is 0.001.
The same measure for GOLGA8R (UniProt I6L899): -0.126.
In the case of GSE1 (UniProt Q14687), the log2 fold change is -0.077.
